According to PubChem BioAssay (NCATS):
Results filed as inconclusive are left out. A call without a number means that no potency is given here. The source made the active and inactive calls. The call rests on the fitted dose curve; in most records, active means well fitted curve in the direction sought with a large enough effect; inconclusive means small, poorly fitted or top-dose-only effect, or another doubt; inactive means no such curve, though single readings can be large; an effect the other way counts as inactive or inconclusive.

target: Phospholipid hydroperoxide glutathione peroxidase GPX4 (Homo sapiens) (UniProt P36969); experiment: Primary qHTS Assay for Inhibitors of Recombinant Selenoprotein Glutathione Peroxidase 4 (GPX4) (AID 1845192); details: recombinant GPX4, GR-coupled NADPH fluorescence, 15 min; series mostly up to 50 µM; activity change, negative = inhibition: at the top concentration; further: nearly all actives have a fitted effect of over 65% in size
Procedure, shortened: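 GR-coupled readout: 100 nM GR, 1 mM GSH, 0.5 mM NADPH; NADPH fluorescence (ex 340/em 450 nm) read at t=0 and after 15 min RT. GPX4 200 nM, preincubated 30 min with compound; substrate 0.5 mM CHP.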

Chain of Phospholipid hydroperoxide glutathione peroxidase GPX4 (Homo sapiens) (P36969 whole entry, looked up): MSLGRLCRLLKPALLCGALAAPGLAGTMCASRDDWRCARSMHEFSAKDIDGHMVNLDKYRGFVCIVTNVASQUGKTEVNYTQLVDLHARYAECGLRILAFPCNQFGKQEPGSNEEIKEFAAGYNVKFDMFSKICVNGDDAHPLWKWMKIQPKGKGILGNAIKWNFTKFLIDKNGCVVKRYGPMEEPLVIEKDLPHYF

Row | SMILES | activity change, negative = inhibition | Potency | outcome
1 | CC(C)(C)NCC(O)c1cc(Cl)c(N)c(Cl)c1 (stereo not drawn) | 0.928% (inactive) | – | –
2 | COc1ccc(C(CN(C)C)C2(O)CCCCC2)cc1 (stereo not drawn) | – | inactive | –
3 | OCCOc1ccccc1 | -2.48% [at 100 µM] (inactive) | – | –
4 | NCC1(CC(=O)O)CCCCC1 | – | inactive | –
5 | C[C@]12CC[C@H]3[C@@H](CCC4=CC(=O)CC[C@@H]43)[C@@H]1CC[C@@H]2OC(=O)CCc1ccccc1 | -10.6% (inactive) | – | –
6 | COc1ccc(Cc2nccc3cc(OC)c(OC)cc23)cc1OC | – | inactive | –
7 | CCC(COC(=O)c1cc(OC)c(OC)c(OC)c1)(c1ccccc1)N(C)C (stereo not drawn) | -9.13% (inactive) | – | –
8 | C=C1CC[C@@]2(O)[C@H]3Cc4ccc(O)c5c4[C@@]2(CCN3CC2CC2)[C@H]1O5 | – | – | inactive
9 | Cc1cccc(C)c1NC(=O)CN1CCCC1=O | – | inactive | –
10 | C=C1C[C@@H]2[C@H](CC[C@]3(C)C(=O)CC[C@@H]23)[C@@]2(C)C=CC(=O)C=C12 | – | inactive | –
11 | O=[N+]([O-])c1cc([As](=O)(O)O)ccc1O | -7.21% (inactive) | – | –
12 | CCCC1CCCCN1 (stereo not drawn) | 1.58% (inactive) | – | –
13 | c1ccc2c(c1)Nc1ccccc1S2 | – | – | inactive
14 | O=c1[nH]c2ccccc2n1CCCN1CCC(n2c(=O)[nH]c3cc(Cl)ccc32)CC1 | – | inactive | –
15 | Clc1ccc(COC(Cn2ccnc2)c2ccc(Cl)cc2Cl)cc1 (stereo not drawn) | – | inactive | –
16 | CCN(CC)C(=O)N[C@@H]1C=C2c3cccc4[nH]cc(c34)C[C@@H]2N(C)C1 | 3.6% (inactive) | – | –
17 | Clc1ccc(CCC(Cn2ccnc2)Sc2c(Cl)cccc2Cl)cc1 (stereo not drawn) | – | inactive | –
18 | CNCC(O)c1ccc(O)cc1 (stereo not drawn) | – | inactive | –
19 | Fc1ccc(C(OCCN2CCN(CCCc3ccccc3)CC2)c2ccc(F)cc2)cc1 | – | inactive | –
20 | N[C@@H]1C[C@H]1c1ccccc1 | – | inactive | –
21 | CC(C)=CC1C(C(=O)OCc2cccc(Oc3ccccc3)c2)C1(C)C (stereo not drawn) | – | – | inactive
22 | CC(C)(C)CC(C)(C)c1ccc(O)cc1 | – | – | inactive
23 | CC(C)NCC(O)c1ccccc1Cl (stereo not drawn) | -4.22% (inactive) | – | –
24 | CC(C)CC(N(C)C)C1(c2ccc(Cl)cc2)CCC1 (stereo not drawn) | -24.3% (inactive) | – | –
25 | CCC(C(N)=O)N1CCCC1=O (stereo not drawn) | – | – | inactive
26 | FC(F)(F)c1cccc(C2=CCN(CCc3ccc4ccccc4c3)CC2)c1 | – | – | inactive
27 | Oc1cccc2cccnc12 | – | inactive | –
28 | Cn1c(CCCC(=O)O)nc2cc(N(CCCl)CCCl)ccc21 | – | inactive | –

system: not listed separately; experiment: Quantitative High-Throughput drug screen in 47 multiple myeloma cell lines against the NCATS MIPE library collection: FR4_PLB cell viability assay (AID 1918924; further: nearly all actives have a fitted effect of over 35% in size; further: potency means the concentration at half of the fitted maximal effect); details: FR4_PLB myeloma cells viability, CellTiter-Glo ATP, 48 h; series mostly up to 45.8 µM; viability (% of DMSO control): at the top concentration
Procedure, shortened: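 CellTiter-Glo luminescence (ATP) after 48 h compound exposure, 37C/5% CO2; 500 cells/well; MIPE 4.0 approved/investigational drugs pinned in; DMSO = 100%, media only = 0% viability.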

Row | SMILES | viability (% of DMSO control) | Potency
29 | COc1ccc(C(CN(C)C)C2(O)CCCCC2)cc1 (stereo not drawn) | 104% (inactive) | –
30 | NCC1(CC(=O)O)CCCCC1 | 108% (inactive) | –
31 | O=c1[nH]c2ccccc2n1CCCN1CCC(n2c(=O)[nH]c3cc(Cl)ccc32)CC1 | 104% (inactive) | –
32 | CNCC(O)c1ccc(O)cc1 (stereo not drawn) | 116% (inactive) | –
33 | Fc1ccc(C(OCCN2CCN(CCCc3ccccc3)CC2)c2ccc(F)cc2)cc1 | – | 20.9 µM (active)
34 | Cn1c(CCCC(=O)O)nc2cc(N(CCCl)CCCl)ccc21 | – | 16.6 µM (active)

system: not listed separately; experiment: Quantitative High-Throughput drug screen in 47 multiple myeloma cell lines against the NCATS MIPE library collection: EJM_DSMZ cell viability assay (AID 1918926; further: nearly all actives have a fitted effect of over 30% in size; further: potency means the concentration at half of the fitted maximal effect); details: EJM myeloma cell viability, CellTiter-Glo ATP, 48 h; series mostly up to 45.8 µM; viability, % of control: at the top concentration
Procedure, shortened: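 We plated 500 myeloma cells per well, pinned in MIPE 4.0 compounds, and incubated for 48 hours at 37C. ATP was then quantified with CellTiter-Glo, with DMSO and media-only wells defining 100% and 0%.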

Row | SMILES | viability, % of control | Potency
35 | NCC1(CC(=O)O)CCCCC1 | 111% (inactive) | –
36 | Cc1cccc(C)c1NC(=O)CN1CCCC1=O | 113% (inactive) | –
37 | CNCC(O)c1ccc(O)cc1 (stereo not drawn) | 94.5% (inactive) | –
38 | Fc1ccc(C(OCCN2CCN(CCCc3ccccc3)CC2)c2ccc(F)cc2)cc1 | – | 13.2 µM (active)
